In all, about 310,000 compounds went through this assay and about 11,000 (3.5%) were called active. Not shown: some 8% with an inconclusive outcome. Calls come from the whole dose curve; as a rule, active = well fitted inhibition curve with a large enough effect; inconclusive = small, poorly fitted or top-dose-only effect, or effect the other way; inactive = flat fitted curve, though single readings scatter. For the sample, actives were picked, then their nearest neighbours and some compounds at random.
Assay: VP16 counterscreen qHTS for inhibitors of ROR gamma transcriptional activity; note: nearly all actives have a fitted effect of over 50% in size
Details: Drosophila S2 Gal4-VP16 UAS-luciferase, luminescence, 20 h; series mostly up to 53.6 µM; activity, negative = inhibition: at the top concentration
Text: NIH Molecular Libraries Probe Production Network [MLPCN]
NIH Chemical Genomics Center [NCGC]
Assay Provider: Dan Littman, New York University
The retinoic acid-related orphan receptor (ROR) gamma is a transcription factor that has a central role in the differentiation of Th17 cells, a subset of T helper cells that secrete the inflammatory cytokines IL-17, IL-17F, and IL-22. Th17 cells have been implicated in graft versus host disease, autoimmune disease and asthma. ROR gamma is induced in naive T helper cells in the presence of TGF-beta combined with IL-6, IL-21, or IL-23, and thereafter directs the expression of the Th17 lineage cytokines. To identify nonspecific inhibitors, a Drosophila Schneider cell line was stably transfected with two vectors: a gene expressing a fusion of the Gal4 DNA binding domain and VP16 transactivation domain under the control of the metallothionine promoter and a Photinus luciferase reporter regulated by the Gal4 binding site enhancer, UAS. […] Small molecule inhibitors that inhibit components common to the RORgt and VP16 assays, such as the Gal4 DNA binding domain or the UAS luciferase reporter, will be active in both assays and thus scored as nonspecific.
For screening, 600 cells in 4 uL/well were dispensed into white solid 1536-well plates (Grenier) using a solenoid-based dispenser. Following transfer of 23 nL compound or DMSO vehicle by a pin tool, the plates were incubated 1 hr at ambient temperature, and 1 uL/well copper sulfate (700 uM final concentration) was added. The plates were centrifuged 15 s at 1000 RPM and incubated 20 hr at ambient temperature. After addition of 1.5 uL Photinus luciferase detection reagent, the plates were incubated 10 min at ambient temperature and then read by a ViewLux (Perkin Elmer) to detect luminescence.
% is set by controls: 0 for no effect and ±100 for the full control effect; potency is the fitted concentration of half-maximal effect.

SMILES	activity, negative = inhibition	Potency
CCN1CCN(CCNC(=O)c2ccc3c(c2)NC(=O)/C(=C\c2ccc(OC)c(OC)c2)S3)CC1	-5.66% (inactive)	
O=C(CN1CCN(C(=O)C2CCCO2)CC1)Nc1c(Cl)cccc1Cl (stereo unspecified)	-7.25% (inactive)	
Cc1nc2nc(SCC(=O)Nc3cccc(F)c3)[nH]c2cc1Br	-23.5% (inactive)	
Cn1c(SCC(=O)N2CCCC2)nnc1-c1ccc2c(c1)OCO2	-12% (inactive)	
CCOc1ccc(NC(=O)C2CCN(C(=O)N3CCOc4ccccc43)CC2)cc1	-5.72% (inactive)	
CCCCNC(=S)NNC(=O)c1cc(C)on1		11.2 µM (active)
Cc1ccnc(N2CCCC(C(=O)NC3CC3)C2)n1 (stereo unspecified)	-2.77% (inactive)	
CCC1(C)Cc2c(sc3[nH]c(=S)n(Cc4ccccc4)c(=O)c23)CO1 (stereo unspecified)		1.26 µM (active)
C=CCNC(=S)NNC(=O)COc1c(Cl)cc(Cl)cc1Cl		1.58 µM (active)
Cc1ccc(S(=O)(=O)CC(=O)Nc2nnc(C)s2)cc1	0.532% (inactive)	
COc1ccccc1N1CC(C(=O)Nc2nnc(SCC(=O)NCC3CCCO3)s2)CC1=O (stereo unspecified)	-2.2% (inactive)	
NC(=O)Cc1ccc2c(c1)[nH]c1ccccc12	-6.18% (inactive)	
COc1ccc(C(=O)Nc2ccc(NC(=O)C(C)C)nc2)cc1	6.09% (inactive)	
COc1ccc(N2CCN(S(=O)(=O)c3ccc4c(c3)NC(=O)C(C)C(=O)N4)CC2)cc1 (stereo unspecified)	0.791% (inactive)	
COC(=O)Cc1ccc(NC(=S)NCc2ccco2)cc1	-2.3% (inactive)	
Cn1nccc1CNC(=O)c1ccnn1C	-7.45% (inactive)	
CCc1ccc(NC(=O)CCNS(=O)(=O)c2cccs2)cc1	5.31% (inactive)	
Cc1cccc(Nc2nc(-c3ccccc3)cs2)n1		17.8 µM (active)
COc1ccc(-c2c(C)cc3oc(=O)cc(-c4ccccc4)c3c2C)cc1OC	2.38% (inactive)	
O=C(NCCN1CCOCC1)c1ccc(/C=C2\Sc3ccccc3N(Cc3ccc(F)cc3)C2=O)cc1	-28.8% (inactive)	
Cc1nn(-c2ccccc2)c(Cl)c1/C=N/NC(=O)c1nn(C)cc1[N+](=O)[O-]	15.7% (inactive)	
O=C(c1ccc(Cl)cc1)N1N=C(c2ccccn2)CC1(O)C(F)(F)F (stereo unspecified)		4.47 µM (active)
O=C(CCC1CCCN(C(=O)c2ccc(F)c(F)c2)C1)N1CCN(c2ccccn2)CC1 (stereo unspecified)	0.946% (inactive)	
CC(C)(C)C(=O)NC1CC2CCCC(C1)N2C(=O)Nc1ccccc1F (stereo unspecified)	10.1% (inactive)	
CCOc1ccc(/C=N\NC(=O)c2c(C)nc3cc(C)ccn23)cc1	-13.1% (inactive)	
O=C(CCc1ccccc1)NNC(=O)c1ccc(Br)cc1	2.7% (inactive)	

SMILES	activity, negative = inhibition	Potency
O=C1OC2(CCCCC2)CC2=C1C1O[C@](c3ccsc3)(Cc3ccccc31)O2	-4.71% [at 10 µM] (inactive)	
Cc1nonc1NC(=O)c1ccccc1Br	-14.3% (inactive)	
COc1ccc(N2C(=O)CNC2=S)cc1	-1.96% (inactive)	
CC1CN(C(=S)Nc2cccc(F)c2)CC(C)O1 (stereo unspecified)	-1.44% (inactive)	
O=C(Nc1ccc(S(=O)(=O)N2CCCCCC2)cc1)c1c(F)cccc1F	-14.4% (inactive)	
CCn1c(SCC(=O)Nc2ccc(Br)cc2)nc2sc3c(c2c1=O)CCN(C)C3	6.53% (inactive)	
COCC1CCN(C(=O)CCc2nnc(C3(c4ccc(Cl)cc4)CCC3)o2)C1 (stereo unspecified)	27.7% (inactive)	
CCOc1ccc(C(=O)COC(=O)c2ccc(-n3cnnn3)cc2)cc1	0.0156% (inactive)	
COc1ccc(Nc2ncnc3sc(C)cc23)cc1	-8.4% (inactive)	
Cc1csc(=NC(=O)c2ccccc2)n1CCO	1.69% (inactive)	
CCN(C(=O)C1CCCN(c2nc(-c3ccc(OC)cc3)no2)C1)c1ccc(OC)cc1 (stereo unspecified)	2.87% (inactive)	
COc1ccc(OC)c(CCNC(=O)CCn2ccc3cc(S(=O)(=O)N4CCCC4)ccc32)c1	-2.74% (inactive)	
N#Cc1ccccc1NC(=O)c1ccc2c(c1)OCO2	22.4% (inactive)	
CCN(CC)c1ccc(C(=O)Nn2c(C)nc3ccccc3c2=O)cc1	-12.5% (inactive)	
COc1ccccc1-c1sc2ccccc2c1-c1ccc(C(C)=O)cc1	21.8% (inactive)	
Cc1ccc(S(=O)(=O)NC(=O)c2cccc(C)c2)cc1	-7.96% (inactive)	
COc1ccc(C(=O)NC(=S)N2CCNC(=O)C2CC(=O)OC(C)C)cc1 (stereo unspecified)		10 µM (active)
COC(=O)c1ccc2c(=O)n(CC3CCCO3)c(=S)[nH]c2c1 (stereo unspecified)		5.01 µM (active)
COc1ccc(NC(=O)c2cc(-c3cc(OC)c(OC)c(OC)c3)nc3ccccc23)c(OC)c1	0.317% (inactive)	
O=C(NNC1=NCCC1)c1cccc(S(=O)(=O)N2CCCCC2)c1		10 µM (active)
CCCc1nn2c(=O)cc(CSCC(=O)Nc3cccc(C)c3)nc2s1	0.474% (inactive)	
COc1ccc(/C=N/Nc2ncnc3sc4c(c23)CCCC4)cc1O		4.47 µM (active)
COc1ccc(N(C(=O)c2snc(C(N)=O)c2N)C(C(=O)NC2CCCC2)c2ccco2)cc1OC (stereo unspecified)	18.6% (inactive)	
CCC(=O)Nc1nc2ccccc2n1Cc1ccccc1C	-4.06% (inactive)	
O=C(Nc1nc2c(F)cc(F)cc2s1)C1COc2ccccc2O1 (stereo unspecified)	4.29% (inactive)	
COc1ccc(-n2nc(C(=O)NCC(=O)N3CCN(c4ccccc4OC)CC3)c3ccccc3c2=O)c(OC)c1	-1.24% (inactive)	

SMILES	activity, negative = inhibition	Potency
O=C(CSc1ccc(-c2ccc(Br)cc2)nn1)NCC1CCCO1 (stereo unspecified)	3.03% (inactive)	
CCCCCCC(=O)N(O)C1CC(=O)N(c2ccccc2)C1=O (stereo unspecified)		5.01 µM (active)
COc1ccc(C(=O)Nc2ccccc2C(=O)N/N=C/c2ccc(O)c(OC)c2)cc1		0.316 µM (active)
Cc1cccc(C(=O)NC(=S)N2CCN(c3ccc([N+](=O)[O-])cc3)CC2)c1		1 µM (active)
CC(=O)N1CCN(c2ccc(NCc3ccc(C(C)C)cc3)cc2)CC1		1.12 µM (active)
Cc1cc(C)c(SCCc2ccncc2)c(C)c1		11.2 µM (active)
Cc1ccc(C(=O)NCCNC(=O)c2cnccn2)cc1	7.02% (inactive)	
CSc1c(SCc2ccccc2)cnn(Cc2ccccc2)c1=O		7.08 µM (active)
Cc1ccccc1OC/C(O)=C(\C#N)c1nc2ccccc2[nH]1	-17.7% (inactive)	
COc1ccc(C(=O)Cc2cnn(-c3ccccc3)c2)c(O)c1	-9.96% (inactive)	
Cc1ccc(OCC(=O)Nc2ccc(N3CCN(C(=O)c4ccco4)CC3)cc2)c(C)c1	0.609% (inactive)	
CCCc1nc(SCC(=O)N2CCCC2)c2c(=O)n(C)c(=O)n(C)c2n1	7.13% (inactive)	
OC(COc1ccc(Br)cc1)CN1CCCC1 (stereo unspecified)	-6.56% (inactive)	
Cc1cc(C)c2c(NC(=O)C3CC3)nn(C)c2n1	1.02% (inactive)	
CN(C(=O)CN1C(=O)/C(=C/c2ccc(Cl)cc2)SC1=S)C1CCS(=O)(=O)C1 (stereo unspecified)	12.8% (inactive)	
Cn1c(CO)cnc1SCc1ccccc1	1.65% (inactive)	
FC(F)(F)c1nnc2c3ccccc3c(Cl)nn12	-10.7% (inactive)	
CCC1CCCCN1C(=O)CSc1nc2c(c(=O)n1C)SC(C)C2 (stereo unspecified)	20% (inactive)	
O=C(CCC(=O)Nc1ccccc1)N/N=C/c1ccccc1F	19% (inactive)	
CCNc1ncc2ncc(=O)n(CCc3ccccc3)c2n1	-14.9% (inactive)	
CCCc1nnc(NC(=O)CCC(=O)N2CCN(S(=O)(=O)c3ccc(OC)cc3)CC2)s1	-5.49% (inactive)	
COCCN(C(=O)CCC(=O)Nc1ccccn1)C(C(=O)NCCC(C)C)c1ccc(OC)cc1 (stereo unspecified)	3.24% (inactive)	
CCCCCN(C(=O)CCC(=O)OCC(=O)NCc1ccc(OC)cc1)c1c(N)n(CCCC)c(=O)[nH]c1=O	-1.25% (inactive)	
CCCCn1c(N)c(N(CCOC)C(=O)c2oc3ccc(OC)cc3c2C)c(=O)[nH]c1=O	12.1% (inactive)	
CSCCC(NC(=O)c1cc([N+](=O)[O-])cc([N+](=O)[O-])c1)c1nc2ccccc2[nH]1 (stereo unspecified)		25.1 µM (active)
COc1cc(/C=C(\C#N)c2nc3ccccc3[nH]2)ccc1O	4.23% (inactive)	

SMILES	activity, negative = inhibition	Potency
Cc1occc(=O)c1OCc1c(Cl)cccc1Cl	-24.2% (inactive)	
C=CCOC(=O)C1=C(C)NC(C)=C(C(=O)OCC=C)C1c1cccs1	0.696% (inactive)	
Fc1cc(F)c2nc(N3CCOCC3)sc2c1	-0.814% (inactive)	
COc1ccc(CNC(=O)C(C)NCc2ccccc2Cl)cc1 (stereo unspecified)	5.57% (inactive)	
O=C(CC1C(=O)NCCN1C(=O)c1ccc([N+](=O)[O-])cc1)Nc1cccc(Cl)c1 (stereo unspecified)	-9.4% (inactive)	
Cn1cccc1C(=O)N1CCc2ccccc2C1	-17.5% (inactive)	
Cc1cccc(CS(=O)(=O)c2ncc(Cl)c(C(=O)Nc3ccc(F)cc3)n2)c1		3.16 µM (active)
O=C(CN1C(=O)S/C(=C\c2ccccc2Cl)C1=O)NC1C=CS(=O)(=O)C1 (stereo unspecified)	-15.6% (inactive)	
COc1ccccc1Cn1c(CO)nc2ccccc21	-7.92% (inactive)	
COc1cccc(-c2cccc(NC(=O)C3CCN(C4CCC4)CC3)c2)c1	-0.379% (inactive)	
CC1=C(C(N)=O)C(c2ccc3c(c2)OCO3)n2nc(-c3cccc(C)c3)nc2N1 (stereo unspecified)		20 µM (active)
COc1cc(C(=O)NCc2ccncc2)cc(Br)c1OCc1ccccc1	-1.79% (inactive)	
C=C(C)COc1ccc(-c2nc(N)ncc2-c2ccccc2OC)c(O)c1	-0.328% (inactive)	
COc1cccc(/C=N/NC(=O)c2cccc([N+](=O)[O-])c2)c1OS(=O)(=O)c1ccc(C)cc1	-1.03% (inactive)	
O=C(C1CC(=O)N(C2CCCCC2)C1)N1CCN(c2ccccc2)CC1 (stereo unspecified)	5.4% (inactive)	
O=C(Cn1cnc2ccccc21)Nc1ccccc1-c1ccccc1	-5.47% (inactive)	
Cc1cc(Cl)c2oc(C(=O)NC(C)c3ccncn3)c(C)c2c1 (stereo unspecified)	1.75% (inactive)	
CCn1cc(CN2CCN(CC(C)(C)C)C(CCO)C2)c2ccccc21 (stereo unspecified)	0.311% (inactive)	
CCn1c2ccccc2c2cc(NC(=S)N3CCOCC3)ccc21		22.4 µM (active)
O=C(c1ccc(Oc2ccc(Cl)cc2)c([N+](=O)[O-])c1)N1CCCC1	-9.29% (inactive)	
COc1ccc(C(=O)NC(C)c2nccs2)cc1OC1CCN(C(C)C)CC1 (stereo unspecified)	-4.74% (inactive)	
Cc1cc(C)n(CCNS(=O)(=O)c2ccc(Cl)cc2)n1	-13.8% (inactive)	
Cc1cc(NC(=O)c2cnn3cccnc23)n(-c2ccccc2)n1	-28.7% (inactive)	
